# Bioassay records as filed in PubChem BioAssay.
# IMPase cell inh: IMPase inhibition in cells; 120,000 tested, under 10 active; inhibition (IP1 accumulation), % at 46.1 µM; P97697; CHO-M1 cells, IP1 accumulation, HTRF TR-FRET ratio; AID 901; active = well fitted curve in the direction sought with a large enough effect in the signal ratio, not every such curve was filed as active; inconclusive = small, poorly fitted or top-dose-only effect, or a change in a side signal; inactive = no such curve, though single readings can be large or run the other way; the % refers to the signal ratio;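 also: cells stimulated with carbachol in lithium chloride buffer; plate controls were DMSO basal wells for no effect and reference inhibitor wells for full effect; higher means more IMPase inhibition seen as more IP1 and lower FRET ratio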
#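 Seeded CHO-M1 cells were dosed with compound at up to 46 uM, stimulated with carbachol for 30 min, then lysed in IP-One detection reagents. Higher IP1 lowers the TR-FRET signal.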
# Lamin A splicing: modulators of lamin A splicing. 200,000 tested, 0.01% active. HeLa LMNA splicing GFP/RFP minigene ratio, 48 h. Potency, µM (titrated, usually from 46.1 µM), without a hit: at the top dose ratio change, negative = inhibition, actives largely listed as inhibitors; active = well fitted inhibition curve with a large enough effect in the signal ratio, with a control signal flat, not every such curve was filed as active; inconclusive = small, poorly fitted or top-dose-only effect, or effect the other way, or a change in a side signal; the % refers to the signal ratio; also: potency is read from the fitted curve at half-maximal effect
#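 S3 HeLa stable clones carrying a lamin A-EGFP splicing minigene plus DsRed2 were seeded at 600 cells/well in Opti-MEM with 2% FBS, pin-dosed and incubated 48 h at 37°C. Acumen cytometry (488 nm) gave the GFP/RFP total-intensity ratio.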
# PNC assembly inh: perinucleolar compartment assembly inhibition; activity change (PNC), negative = inhibition, % at 10 µM; PC3M PTB-GFP, PNC prevalence imaging, 16 h; active compounds read low; AID 2417; 140,000 tested, 3.1% active;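 active = readout at or below -70, meaning at least 70% loss of cells showing the perinucleolar compartment, a nuclear body marking cancer cells; inconclusive = readout between -30 and a set limit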;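 also: plate controls were DMSO wells for no effect and camptothecin positive control wells for full effect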
#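 Read-out is percentage of cells bearing a perinucleolar compartment, from automated 20x imaging of fixed, Hoechst-stained PC3M PTB-GFP cells. Cells were seeded 4 h, then exposed 16 h to compound (23 nl of library stock) in duplicate plates.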
# ALDH1A1 block: blocks purified human ALDH1A1 activity; 220,000 tested, 7.3% active; AID 1030; Purified ALDH1A1, NADH fluorescence, propionaldehyde substrate; Potency, µM (doses to about 75.3 µM), inactives show at the highest dose activity, negative = inhibition, actives largely listed as inhibitors; P00352;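 also: potency is read from the fitted curve at half-maximal effect; plate controls were no enzyme wells and a reference inhibitor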
# Target sequence (P00352 whole entry, looked up): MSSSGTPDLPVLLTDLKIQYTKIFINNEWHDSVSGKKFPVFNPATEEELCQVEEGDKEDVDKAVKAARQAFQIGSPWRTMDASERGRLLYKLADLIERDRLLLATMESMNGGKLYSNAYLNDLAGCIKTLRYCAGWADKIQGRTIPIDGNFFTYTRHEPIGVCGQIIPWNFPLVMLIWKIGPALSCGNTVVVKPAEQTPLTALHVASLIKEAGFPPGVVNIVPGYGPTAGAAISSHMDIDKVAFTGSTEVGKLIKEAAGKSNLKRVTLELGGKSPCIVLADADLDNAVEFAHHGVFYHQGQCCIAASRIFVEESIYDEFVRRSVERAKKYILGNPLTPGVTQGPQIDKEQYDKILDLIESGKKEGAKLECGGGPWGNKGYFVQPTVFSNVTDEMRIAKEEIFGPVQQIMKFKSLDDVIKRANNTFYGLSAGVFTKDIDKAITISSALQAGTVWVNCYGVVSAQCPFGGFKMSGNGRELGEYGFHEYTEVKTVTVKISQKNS
# KinaseGlo FLuc: counter-screen: inhibitors of Kinase-Glo firefly luciferase; Q27757; Kinase-Glo luciferase, ATP luminescence, 8 min; Potency, µM (titrated, usually from 38.3 µM), for inactives: top-dose activity change, negative = inhibition, most hits filed as inhibitors; 200,000 tested, 0.28% active; active = well fitted inhibition curve with a large enough effect; inconclusive = small, poorly fitted or top-dose-only effect; also: potency is read from the fitted curve at half-maximal effect; nearly all actives have a fitted effect of over 60% in size
#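 Compounds were added to a substrate mix at pH 7.2 (50 mM imidazole, 10 uM ATP, within the enzyme's linear range), followed by Kinase-Glo detection reagent; luminescence was measured after 8 minutes at ambient temperature.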
# HPGD inh: HPGD (human) dehydrogenase inhibition. P15428. purified HPGD, NADH fluorescence kinetic, PGE2 substrate. Potency, µM, for inactives: at the highest dose activity change, negative = inhibition, most hits filed as inhibitors. 150,000 tested, 4.3% active. AID 894; also: potency is read from the fitted curve at half-maximal effect
# Target sequence (P15428 whole entry, looked up): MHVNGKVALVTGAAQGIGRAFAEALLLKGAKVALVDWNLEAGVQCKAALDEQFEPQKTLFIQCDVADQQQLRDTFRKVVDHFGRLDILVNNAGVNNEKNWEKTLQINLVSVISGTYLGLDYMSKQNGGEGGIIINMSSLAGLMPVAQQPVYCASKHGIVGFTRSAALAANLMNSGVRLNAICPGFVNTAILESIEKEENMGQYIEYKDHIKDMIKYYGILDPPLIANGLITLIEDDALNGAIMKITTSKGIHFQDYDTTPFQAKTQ
#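 20 nM HPGD preincubated 15 min at room temperature with compound in 50 mM Tris-HCl pH 8, 0.01% Tween 20. Started with 1 mM NAD+ and 30 uM prostaglandin E2; NADH fluorescence (360/450 nm) read 5 times over 30-s intervals, last minus first.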
# Starred values were filed as active, the others as inactive; ? = inconclusive; . = no result given; [ ] = remark or other dose. In the library only some 10% were active in any assay of this set; here they are far more common. Unless noted, calls follow the shape of the dose curve; as a rule, active = well fitted inhibition curve with a large enough effect (not every such curve was filed as active); inconclusive = small, poorly fitted or top-dose-only effect, or another doubt; inactive = no such curve, though single readings can be large or run the other way. Unless noted, % is scaled to controls: 0 for no effect and ±100 for the full control effect.
SMILES,IMPase cell inh,Lamin A splicing,PNC assembly inh,ALDH1A1 block,KinaseGlo FLuc,HPGD inh
COc1ccccc1NC(=O)CSc1nc(-c2ccc(C(C)(C)C)cc2)c(C#N)c(=O)[nH]1,.,-5%[46 µM],.,.,.,.
CCOCCn1ccc2c(OCC(=O)Nc3ccc(C(N)=O)cc3)cccc2c1=O,.,-7%[46 µM],.,.,.,.
CN(/N=C\c1ccccc1O)c1ccc2ccccc2n1,.,.,.,5%[13.5 µM],-4%[7.66 µM],-4%
CCc1cccc(CC)c1NC(=O)COC(=O)c1cccc(S(=O)(=O)N2CCc3ccccc3C2)c1,.,0%,-90*,-1%,-1%,-4%
Cc1ccc(S(=O)(=O)CC(N)=O)cc1,11,1%,19,16%,-2%,0%
Cc1ccc(NC(=O)/C=C/c2ccco2)cc1F,.,-13%[46 µM],.,.,.,.
CC(=O)[C@H](C(=N)C#N)C(=O)Nc1ccccc1,.,.,.,5%[13.5 µM],-1%[7.66 µM],-11%
NC(=O)C1CCN(C(=O)c2cc3n(n2)C(C(F)(F)F)CC(c2ccco2)N3)CC1 (centres undefined),9,-6%,-4,12µM*,-1%,-11%
CC1(C)CC(=O)c2sc(NC(=O)C(C)(C)C)nc2C1,.,-9%[46 µM],.,?,5%,.
O=C(c1ccc(-n2c(SCc3cccc(F)c3)nc3ccccc3c2=O)cc1)N1CCOCC1,.,0%,-25,0.32µM*,0%,-13%
Nc1nc(-c2ccccc2)cs1,8,10%,39,?,18%,-8%
O=c1cc(-c2ccccc2)oc2ccccc12,.,.,.,-17%,.,8.9µM*
CCc1nc(N[C@@H](CC(C)C)C(=O)O)c2oc3ccccc3c2n1,3,7%[0.0737 µM],32,0.89µM*,-1%,-9%
CCOCCCn1c(=N)c(C(=O)NCc2cccnc2)cc2c(=O)n3cc(C)ccc3nc21,-1,.,.,.,.,.
CN1C(=S)SC(C)(NO)C1(C)C (centres undefined),-4,15%,?,0.79µM*,3%,-27%
CCC(C)Nc1nnnc2c1sc1nc3c(cc12)COC(C)(C)C3 (centres undefined),.,?,.,10µM*,2%,.
COC(=O)c1ccc(Nc2ncnc3c2cnn3C)cc1,.,2%[46 µM],.,.,.,.
CC(=O)Nc1ccc(S(=O)(=O)NCc2ccc3c(c2)cc(C)n3C)cc1,3,-12%,2,?,0%,-5%
Cc1ccc(-n2ncc3c(NCCCn4ccnc4)ncnc32)cc1,.,-1%[46 µM],.,.,.,.
CC(=O)N1CCC2(CC1)CN(C(=O)Nc1cccc(C#N)c1)C2,.,.,.,2%,1%,-4%
CC(C)(C)C(=O)Nc1ccccc1C(=O)Nc1ccncc1,-12,-7%,-100*,8%,2%,-17%
COc1ccc(CCNC(=O)c2sc3nc4n(c(=O)c3c2C)CCCC4)cc1OC,.,6%[46 µM],.,.,.,.
O=c1c2ccccc2c(-c2ccc(Cl)cc2)nn1-c1ccccc1,0,3%,53,-9%,2%,-8%
O=C(Nc1ccc2c(c1)OCCO2)c1ccc(S(=O)(=O)N2CCCCC2)cc1,4,?,?,25µM*,11%,-14%
O=C(O)C1C2CCC(C2)C1C(=O)NCc1ccco1 (centres undefined),2,4%,-100*,35µM*,3%,-15%
SMILES,IMPase cell inh,Lamin A splicing,PNC assembly inh,ALDH1A1 block,KinaseGlo FLuc,HPGD inh
CCOC(=O)C1CCC(CN(Cc2ccc(Cl)cc2)S(=O)(=O)c2cccc(Cl)c2C)CC1 (centres undefined),.,-26%[46 µM],.,.,.,.
Cc1ccc(NC(=O)CC2SC(=O)N(c3ccccc3)C2=O)cc1 (centres undefined),1,-18%,43,10µM*,2%,-30%
COc1cccc(/C=C2\C(=O)N(c3cccc(C)c3)C(=O)c3ccccc32)c1,.,-1%,?,?,-4%,4µM*
CCOC(=O)NCCOC(=O)Nc1ccc(Cl)cc1,.,7%[46 µM],.,5%,2%,.
COC(=O)c1ccccc1NC(=S)NC(NC(=O)COc1ccccc1)C(Cl)(Cl)Cl (centres undefined),7,?,68,?,-3%,22µM*
O=C(CSc1n[nH]c(-c2ccccc2)n1)c1ccc(O)c(O)c1,0,?,5,-2%,-2%,3.5µM*
CC(C)COP(=O)(c1ccc(N(C)C)cc1)C(O)c1ccncc1 (centres undefined),-5,8%,38,13µM*,-4%,28µM*
O=C(COc1ccccc1)NNC(=S)NC(=O)c1ccc(Cl)cc1Cl,-7,?,-24,7.9µM*,1%,35µM*
S=c1cnc2ccccc2[nH]1,.,0%[46 µM],.,3.2µM*,4%,.
COC(=O)c1c(N)sc(C(=O)N2CCOCC2)c1C,-7,7%,?,?,5%,-8%
N#Cc1cccc(NC(=O)CN2NS(=O)(=O)c3ccccc3C2=O)c1,-5,0%,45,-11%,-2%,16µM*
Cn1cnnc1SCC(=O)c1ccc2c(c1)CCCC2,6,14%,17,32µM*,1%,-13%
O=C1c2ccccc2C(=O)C1(O)O,.,.,.,1.2µM*,.,-7%
O=C(NCCCN1CCN(c2ccc(F)cc2)CC1)c1sc2ncccc2c1-n1cccc1,.,-3%[46 µM],.,.,.,.
Cc1ccc(NC(=O)OCc2cc(-c3ccccc3)on2)cc1,.,7%[46 µM],.,2%,-1%,.
CC(C)(C)C(=O)NC(=S)Nc1sc2c(c1C#N)CCCCC2,-8,-8%,18,22µM*,1%,-22%
O=C(Cc1ccccc1F)Nc1nc(-c2cccs2)cs1,11,?,21,-1%,-3%,-21%
COc1nccnc1NS(=O)(=O)c1ccc(NC(=S)NC(=O)c2ccccc2)cc1,-7,-15%,26,-15%,-28%,-14%
Cc1cccc(Oc2nc(-c3cccc([N+](=O)[O-])c3)nc3ccccc23)c1C,19,0%,-2,3%,-2%,-5%
CC(C)NCc1c(O)c(Br)cc2oc3c(c12)CCCC3,4,-5%,?,9%,0%,-9%
COCc1cc(C)n(CC(=O)Nc2ccc(NC(C)=O)cc2)c(=O)c1C#N,1,.,.,.,.,.
CCOC(=O)CSc1nnc(SCCN2C(=O)c3ccccc3C2=O)s1,6,10%,7,28µM*,3%,-9%
O=C(NCc1ccccc1Cl)c1cnc2n(c1=O)CCS2,4,1%,6,14µM*,3%,-25%
Cn1c(=O)c2ncn(CC(=O)NCCC3=CCCCC3)c2n(C)c1=O,-6,-7%,-100*,?,6%,-15%
